Experimental data reported in PubChem BioAssay (EPA / NIEHS).
Records with an inconclusive call do not appear. Active and inactive are the calls of the source. The calls were made as follows: active = hit-call score of the fitted dose curve at least 0.9, where 1 is the maximum; inconclusive = response in the unintended direction; inactive = score below 0.9.

experiment: Tanguay_ZF_120hpf_SWIM_legacy: (Legacy) Oregon State University Tanguay Lab 120 Hour Post-fertilization zebrafish Assay for Swim Bladder Malformation (AID 2283654);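 also: swim bladder malformation in each larva scored yes or no under brightfield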
Method: Tanguay_ZF_120hpf_legacy is a whole embryo, multiplexed endpoint assay using zebrafish larvae exposed for 120 hours post fertilization on a 96-well plate.Tanguay_ZF_120hpf_SWIM_legacy is one of one assay component(s) measured or calculated from the Tanguay_ZF_120hpf_legacy assay. It is designed to make measurements of zebrafish development as detected with brightfield microscopy of developing zebrafish embryos.Data from the assay component Tanguay_ZF_120hpf_SWIM_legacy was analyzed into 1 assay endpoints. This assay endpoint, Tanguay_ZF_120hpf_SWIM_legacy, was analyzed in the positive analysis fitting direction relative to DMSO as the negative control and baseline of activity. Using a type of morphology reporter, gain-of-signal activity can be used to understand changes in developmentals as they relate to the whole embryo. To generalize the intended target to other relatable targets, this assay endpoint is annotated to the zebrafish development intended target family, where the subfamily is swim bladder morphogenesis.
Zebrafish husbandry: Tropical 5D wild-type adult zebrafish were housed in at an approximate density of 1000 per 100 gallon tank at the Sinnhuber Aquatic Research Laboratory, Oregon State University, Corvallis, OR. Each tank was kept at standard laboratory conditions of 28C on a 14-h light/10-h dark photoperiod in fish water consisting of reverse osmosis water supplemented with a commercially available salt (Instant Ocean). Spawning funnels were placed into the tanks the night prior, and embryos were collected and staged. To increase bioavailability, the chorion was enzymatically removed using pronase (63.6mg/ml, >/= 3.5U/mg, Sigma-Aldrich: P5147) at 4 hours post fertilization (hpf) using a custom automated dechorionator.Chemical exposures: Six hpf dechorionated embryos were placed 1 embryo per well in a 96-well plate prefilled with 90 ul of EM using automated embryo placement systems (AEPS). Ten microliters of each row of dilution plate 2 was added to 2 exposure plates. The final DMSO concentration used was 0.64% (vol/vol). Thirty-two embryos were also exposed to 5uM trimethyltin chloride (positive control). Plates were sealed to prevent evaporation and foil covered to reduce light exposure and kept in a 28C incubator. Embryos were statically exposed until 120 hpf. At 24 hpf, embryos were assessed for photomotor response using a custom photomotor response analysis tool (PRAT) and for developmental toxicity endpoints (MO24: mortality at 24 hpf, DP: developmental progression, SM: spontaneous movement, and NC: notochord distortion). At 120 hpf, locomotor activity was measured using Viewpoint Zebralab and assessed for 18 endpoints. Zebrafish acquisition and analysis program (ZAAP), a custom program designed to inventory, acquire, and manage zebrafish data, was used to collect developmental endpoints as either present or absent (i.e., binary responses were recorded). If mortality occurred for an embryo (at either 24 or 120 hpf), the non-mortality endpoints were not measured.

Compound	outcome	AC50
CCCCC(CC)COC(=O)CCCCCCCC(=O)OCC(CC)CCCC (stereo not given)	inactive	
CCOCCOCCO	inactive	
CO[C@@H]1COCC[C@@H]1N[C@@H]1CC[C@@](C(=O)N2CCc3ncc(C(F)(F)F)cc3C2)(C(C)C)C1	inactive	
C=CCCCCCCCCCCCC	inactive	
COc1ccc(OC(F)(F)F)cc1CN[C@H]1CCCN[C@H]1c1ccccc1	inactive	
Cc1ccc(C(C)(C)C)c(O)c1	inactive	
OCC(CO)n1cnc(-c2ccc(F)cc2)c1-c1ccnc(Oc2ccccc2)n1	inactive	
NC=O	inactive	
CCCCOC(=O)CCCCC(=O)OCCCC	inactive	
CCCCC(CC)CO (stereo not given)	inactive	
CC1(C)C(=O)NC(=O)N1CO	inactive	
S=c1[nH]c2ccccc2s1	inactive	
CC(=O)CC(c1ccccc1)c1c(O)c2ccccc2oc1=O (stereo not given)	inactive	
O=C1NC(=O)C(c2ccccc2)(c2ccccc2)N1	inactive	
COC(=O)CCCC(=O)OC	inactive	
O=C1OC(c2ccc(O)cc2)(c2ccc(O)cc2)c2ccccc21	inactive	
C/C=C/C=C/C(=O)O	inactive	
CN(C)CCCN(C)CCCN(C)C	inactive	
O=C(O)CC(O)(CC(=O)O)C(=O)O	inactive	
NCCOCCOCCN	inactive	

Compound	outcome	AC50
CC(=O)O[C@]1(C(C)=O)CC[C@H]2[C@@H]3C=C(Cl)C4=CC(=O)[C@@H]5C[C@@H]5[C@]4(C)[C@H]3CC[C@@]21C	inactive	
CCCCc1nc2cccnc2n1Cc1ccc(-c2ccccc2-c2nnn[nH]2)cc1	inactive	
C#CC(O)C(CC)CCCC (stereo not given)	inactive	
CSc1ccc(Oc2ccc(S(N)(=O)=O)cc2CN(C)C)cc1C	inactive	
O=C(O)c1[nH]n(-c2ccc(S(=O)(=O)O)cc2)c(=O)c1N=Nc1ccc(S(=O)(=O)O)cc1	inactive	
CCC(C)N(C)C(=O)c1cc2ccccc2c(-c2ccccc2Cl)n1 (stereo not given)		18.5 µM (active)
C/C=C/c1ccc(OC)cc1	inactive	
CC(=O)S[C@H](C(=O)N[C@H]1Cc2ccccc2[C@H]2CCC[C@@H](C(=O)O)N2C1=O)C(C)C	inactive	
O=C1O[C@H]([C@H](O)CO)C(O)=C1O	inactive	
Oc1ccccc1O	inactive	
N[C@@H](Cc1c[nH]c2ccccc12)C(=O)O	inactive	
CC(=O)O	inactive	
CCCCCCCCCCCCCCOS(=O)(=O)O	inactive	
CC(C)OC(=O)C(C)(C)Oc1ccc(C(=O)c2ccc(Cl)cc2)cc1	inactive	
CC(C)COC(=O)CCCCC(=O)OCC(C)C	inactive	
CCCCCCCC(=O)OC	inactive	
OCC(O)CO	inactive	
CC(=O)[C@@]1(O)CC[C@H]2[C@@H]3CCC4=CC(=O)CC[C@]4(C)[C@H]3CC[C@@]21C	inactive	
CS(=O)(=O)c1ccc([C@@H](C[C@H]2CCC(=O)C2)C(=O)Nc2cnccn2)cc1Cl	inactive	
COC(=O)CCC(=O)OC	inactive	
